Hit rate of the full screen: of about 320,000 compounds, about 2,100 (0.66%) were called active. Roughly 53% stayed inconclusive and do not appear here. Calls come from the whole dose curve; as a rule, active = well fitted inhibition curve with a large enough effect in the signal ratio, with a control signal flat (not every such curve was filed as active); inconclusive = small, poorly fitted or top-dose-only effect, or effect the other way, or a change in a side signal; inactive = flat fitted curve, though single readings scatter; the % refers to the signal ratio. The sample as a whole holds a higher share of actives than the screen did.

This is an account of results in PubChem BioAssay AID2685 (National Center for Advancing Translational Sciences (NCATS), 2010).
Potency is the fitted concentration of half-maximal effect.

The experiment in a line: qHTS Assay for Lipid Storage Modulators in Drosophila S3 Cells.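 For cell number change: cells counted by Cell Tracker Red CMTPX staining in the red channel.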 For lipid storage change, negative = inhibition: % is set by controls: 0 for no effect and ±100 for the full control effect. Particulars: BODIPY lipid droplet fluorescence, 18-24 h, cells fed with added oleic acid; cell number change: measured here: cell count max response; series mostly up to 46.1 µM; lipid storage change, negative = inhibition: at the top concentration. The procedure, abridged: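 Drosophila S3 cells loaded with oleic acid (400 uM, as added) and compounds at several concentrations; lipid droplets imaged by 488-nm laser-scanning cytometry, 500–530 nm intensity and object ratio to cell channel. Percent activity normalized to 20 uM Triacsin C.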
With `O=C(N/N=C/c1ccc(O)cc1)c1csc2c1CCCC2`, the “lipid storage change, negative = inhibition” value is -8.69% (inactive). As for `Cn1cc(CCC(=O)N2CCCC(CCC(=O)NCc3ccccc3F)C2)cn1` (stereo not drawn), the “lipid storage change, negative = inhibition” value was 6.07% (inactive) and the cell number change worked out at 3.88%. For `CCc1ccccc1Nc1nn2c(=O)c3ccc(C(=O)NCc4cccs4)cc3nc2s1`, in that order: -18.5% (inactive) and -9.06%. Consider `Cc1ccc(CNC(=O)C2CCN(c3nnc(N4CCCC4=O)s3)CC2)cc1`, for which the “lipid storage change, negative = inhibition” value is -27.3% (inactive) and the cell number change was determined as 24.8%.

Consider `COc1cccc(C(=O)NCCS(=O)(=O)N2CC(C)CC(C)C2)c1` (stereo not drawn), for which the “lipid storage change, negative = inhibition” value was 27% (inactive) and the cell number change stood at 28.7%. For `Cc1cc(NC(=O)c2cc([N+](=O)[O-])cc([N+](=O)[O-])c2)no1`, the call was inactive and the cell number change is 2.37%. Regarding `Cc1ccc(N(C)S(=O)(=O)c2cccc(C(=O)NCC(c3ccco3)N3CCCC3)c2)cc1` (stereo not drawn), the Potency is 7.31 µM (active) and the cell number change is -25.8%. Turning to `Cc1nn(-c2ccc(N3CCOCC3)nn2)c(C)c1CCC(=O)NCc1ccc(F)cc1`, the “lipid storage change, negative = inhibition” value was 10% (inactive) and the cell number change came out at 2.75%.

`COc1ccc(OC)c(NC(=O)CCN2C(=O)c3ccccc3C2=O)c1`: the result was inactive and the cell number change is 23.6%.

`COc1ccccc1NS(=O)(=O)c1cccc(C(=O)NCC2(N(C)C)CCCCC2)c1`: the “lipid storage change, negative = inhibition” value was 27.8% (inactive) and the cell number change is 16.3%. With `O=C(COc1ccccc1)NC(NC(=S)Nc1ccccc1C(=O)O)C(Cl)(Cl)Cl` (stereo not drawn), the “lipid storage change, negative = inhibition” value was 0.637% (inactive) and the cell number change was determined as -4.52%. With `O=C(COC(=O)c1ccccc1)NC1CCCC1`, the “lipid storage change, negative = inhibition” value was -8.07% (inactive) and the cell number change was -13.7%. On to `CC(C(=O)NC1CCCC1)N(c1ccc(Oc2ccccc2)cc1)S(C)(=O)=O` (stereo not drawn), for which the “lipid storage change, negative = inhibition” value was 15.3% (inactive) and the cell number change is 11.4%. `COCCN1C(=O)C(O)=C(C(=O)c2ccco2)C1c1cccc(Oc2ccccc2)c1` (stereo not drawn): the “lipid storage change, negative = inhibition” value was 3.16% (inactive) and the cell number change was 11.9%. As for `NC(Cc1ccccc1)C(O)(c1ccccc1)c1ccccc1` (stereo not drawn), the “lipid storage change, negative = inhibition” value is 5.79% (inactive) and the cell number change stood at -20.2%. On to `COc1ccc(C(=O)C(C)OC(=O)c2cccc(S(=O)(=O)Nc3cc(Cl)c(OC)cc3OC)c2)cc1` (stereo not drawn), for which the “lipid storage change, negative = inhibition” value was 19.9% (inactive) and the cell number change is -7.94%. With `CCCCCCSc1ccc(-c2nc3ccc(C)cn3c2NC2CCCCC2)cc1`, the Potency is 11.6 µM (active). Regarding `CCOC(=O)C1CCN(C(=O)c2ccc(N3CCCC3=O)cc2)CC1`, the “lipid storage change, negative = inhibition” value is -4.81% (inactive) and the cell number change was 2.94%. For `O=C(Nc1ccc(N2CCN(C(=O)c3ccco3)CC2)cc1)c1ccco1`, in that order: 0.808% (inactive) and 25.3%. Take `CCOC(=O)C1=C(C)NC(=O)NC1c1ccc(OC(=O)c2ccco2)cc1` (stereo not drawn): the call was inactive and the cell number change stood at -14%.

Regarding `CCCOc1ccc(N2C(=O)C3ON(c4ccccc4)C(CCC)C3C2=O)cc1` (stereo not drawn), the Potency was 18.4 µM (active) and the cell number change is 10.7%.

`CCC(NS(=O)(=O)c1cccs1)c1ccc(C)cc1` (stereo not drawn): the Potency is 0.164 µM (active) and the cell number change was 13.3%. Take `O=C(Nc1ccc(N2CCOCC2)cc1)C1CC(=O)N(c2ccc(F)cc2)C1` (stereo not drawn): the “lipid storage change, negative = inhibition” value is -18.1% (inactive) and the cell number change is 18.8%.

As to `O=C1CN(C(=O)COC(=O)Cc2ccsc2)c2ccccc2N1`, the “lipid storage change, negative = inhibition” value is 3.29% (inactive) and the cell number change worked out at 4.09%. For `CC(=O)Nc1ccc(NC(=O)CSc2nnc(C3CC3)n2C)cc1`, the “lipid storage change, negative = inhibition” value is -0.569% (inactive) and the cell number change was -6.84%.

Consider `COc1ccc(C(=O)CSc2nnc(CNC(=O)c3ccccc3F)n2C)cc1OC`, for which the “lipid storage change, negative = inhibition” value is -9.91% (inactive) and the cell number change was found to be 0.87%.

Regarding `CC(=O)Nc1ccc(S(=O)(=O)Nc2ncccn2)cc1`, the compound was called inactive and the cell number change worked out at 3.3%. Regarding `CC1CN(S(=O)(=O)c2cccc(-c3cn4cccnc4n3)c2)CC(C)O1` (stereo not drawn), the “lipid storage change, negative = inhibition” value is 13.1% (inactive) and the cell number change was -27.2%. `CC(=O)c1nn(-c2cccc(Br)c2)cc1C(=O)c1ccc2ccccc2c1`: the Potency is 5.17 µM (active) and the cell number change worked out at -7.14%. As for `O=C(NCc1cccnc1)C1CCN(c2ccc(S(=O)(=O)N3CCOCC3)cc2Cl)CC1`, the “lipid storage change, negative = inhibition” value is -21.4% (inactive) and the cell number change is 0.843%. `O=C(OCCCN=C1NS(=O)(=O)c2ccccc21)c1ccc(F)cc1`: the “lipid storage change, negative = inhibition” value is 19.4% (inactive) and the cell number change stood at -17.4%. As to `CC(C)(C)CC(=O)Nc1nn[nH]n1`, the “lipid storage change, negative = inhibition” value is 2.6% (inactive) and the cell number change turned out to be -2.51%. Turning to `Cc1ccc(P(=O)(OCCN2CCOCC2)C(C)(C)C)o1` (stereo not drawn), the “lipid storage change, negative = inhibition” value was -11.2% (inactive) and the cell number change is -0.698%.

For the compound `CC(C)/C=N/Nc1nc2c(c(=O)n(C)c(=O)n2C)n1C`, the “lipid storage change, negative = inhibition” value is -8.14% (inactive) and the cell number change was -4.59%.

For the compound `CCCCNC(=O)CN(c1cc(C(F)(F)F)ccc1Cl)S(C)(=O)=O`, the “lipid storage change, negative = inhibition” value is 2.61% (inactive) and the cell number change is 5.68%. `Cc1c(NC(=O)/C=C/c2ccc(S(=O)(=O)N3CCOCC3)cc2)c(=O)n(-c2ccccc2)n1C`: the “lipid storage change, negative = inhibition” value was 5.25% (inactive) and the cell number change turned out to be 8.27%. `CCNc1nc(NCC)n2c(SCC(=O)c3ccccc3Cl)nnc2n1`: the compound was classed as inactive.

For the compound `O=c1c2nnn(-c3ccc(Br)cc3)c2ncn1Cc1ccccn1`, the “lipid storage change, negative = inhibition” value was 14.2% (inactive) and the cell number change was 17.2%. For `CN(Cc1ccccc1)S(=O)(=O)c1cccs1`, in that order: -3.38% (inactive) and 5.69%. For `CC(=O)Nc1ccc2c(c1)nc(CCN1CCN(c3ccccn3)CC1)n2C`, in that order: 25.6% (inactive) and -2.13%. In the case of `CCOc1ccccc1NCc1cc(=O)oc2cc(C)c(O)cc12`, the Potency is 3.66 µM (active) and the cell number change was -1.8%. In the case of `NC(=O)C1CCCN(Cc2ccc(Cl)cc2)C1` (stereo not drawn), the Potency is 29.1 µM (active) and the cell number change was -11.1%. Turning to `CC(CNC(=O)Cn1ccc2cc(S(=O)(=O)N3CCCC3)ccc21)c1ccccc1` (stereo not drawn), the outcome was inactive and the cell number change is 5.34%.
